From PubChem BioAssay (NCI)
Compounds without any hit were thinned out: in the full panel of roughly 83,000, 20% have a hit.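 Note: values are percent growth. 100 is the growth of untreated cells, values between 100 and 0 indicate rising inhibition; between -100 and 0 indicates cell death.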 Values without a mark were called inactive. The source made the active and inactive calls. How the source made its calls: active means growth percent below 10; inactive means the rest.

Columns and labels:
Assay in all cases: NCI-60 one-dose screen, 48 h (100 = growth as untreated, 0 = no growth, -100 = all killed)
Details in all cases: 10 µM unless noted
[1] = tested on: SR leukemia
[2] = tested on: RPMI-8226 leukemia
[3] = tested on: OVCAR-8 ovarian
[4] = tested on: OVCAR-4 ovarian
[5] = tested on: SK-OV-3 ovarian
[6] = tested on: IGROV1 ovarian
[7] = tested on: OVCAR-3 ovarian
[8] = tested on: HS 578T breast
[9] = tested on: NCI/ADR-RES ovarian
[10] = tested on: OVCAR-5 ovarian

Compound	growth [1]	growth [2]	growth [3]	growth [4]	growth [5]	growth [6]	growth [7]	growth [8]	growth [9]	growth [10]
COc1c(C)c2c(c(O)c1C/C=C(\C)CCC(=O)O)C(=O)OC2	14%	57.8%	11.9%	44.5%	45.2%	12.9%	34.4%	72%	31.2%	–
CC(O)C(O)C(O)C(O)C(O)C(=O)NNc1ccccc1 (stereo not drawn)	49.7%	99.1%	–	96.5%	99.5%	80%	99.4%	91.2%	84.2%	84.6%
O=C(/C=C/C(Cl)(Cl)Cl)Nc1ccc(Cl)cc1	40.1%	75.3%	–	115%	110%	-76.5% (active)	119%	105%	95.5%	93.7%
O=C(CCl)N1c2ccccc2Sc2c1ccc1ccccc21	12.9%	36.1%	64.2%	–	106%	34.4%	74.3%	82.1%	75.3%	108%
CC(C)=C1C=C2CC[C@@H]3[C@](C)(CCC[C@@]3(C)C(=O)O)[C@H]2CC1	99%	107%	–	94.4%	105%	103%	98.9%	110%	100%	96.8%
Oc1c(Cl)cc(Cl)cc1C(c1cc(Cl)cc(Cl)c1O)C(Cl)(Cl)Cl	9.73% (active)	-9.94% (active)	–	20.4%	-16.7% (active)	-15.7% (active)	-7.63% (active)	-11.5% (active)	-15.7% (active)	1.83% (active)
CCc1cnc2ccccc2c1/C=C/c1ccc(N(C)C)cc1	4.96% (active)	67.3%	–	79.3%	38.5%	42%	16.9%	62.8%	21.8%	75%
C/C(=N/NC(N)=S)c1ccc(C)cc1	94.6%	71.4%	–	88%	98.8%	105%	62.8%	102%	76%	111%
COc1ccc2c(c1OC)OCC(CN(C)C)C2=O (stereo not drawn)	78.2%	-40.8% (active)	–	-50.8% (active)	108%	93.3%	92.4%	106%	106%	92.9%
NC(=S)N/N=C\c1nccc2c(C(F)(F)F)cccc12	-28.6% (active)	-13.9% (active)	11.1%	–	11.4%	4.12% (active)	15.3%	54.3%	0.716% (active)	36%
COc1ccc(/C=C2/C(=O)ON=C2C)cc1	115%	99.1%	105%	115%	100%	–	111%	102%	115%	–
O=C(NOC(=O)c1ccccc1)c1ccccc1	84.5%	75.7%	–	105%	109%	107%	115%	83.5%	93.7%	109%
Oc1ccc(Cl)cc1Cc1cc(Cl)ccc1O	81.4%	-1.2% (active)	20.9%	38.7%	84.8%	41.1%	9.92% (active)	34.2%	4.47% (active)	–
CCCCCCCCCCCCCCCCSC(=NCC)NCC	-43.3% (active)	-43.3% (active)	–	2% (active)	72.1%	-89.3% (active)	-18.1% (active)	66.1%	25.4%	44.5%
O=[n+]1c2ccccc2n([O-])c2cc(Cl)ccc21	1.27% (active)	73.8%	–	40.3%	87.7%	65.6%	44.6%	88.8%	59.6%	108%
N#CC1c2ccccc2C=CN1C(=O)CCCl (stereo not drawn)	5.98% (active)	24.3%	–	108%	97.2%	95.3%	91.4%	104%	102%	108%
